Results as given in PubChem BioAssay (NCI).
Values joined by “and” are separate entries in the source; they are usually repeats but may differ in a detail not shown here. Identical values can stand only once. This is part of a sample that, as a whole, favours compounds with a hit. Of some 79,000 tested, about 15% had one in any assay. A number with no mark means an inactive call. Active and inactive are the calls of the source. Rule as the data show it: active = growth inhibition above about 70%; inactive = the rest.

Legend:
[1] = NCI Yeast Anticancer Drug Screen. Data for the rad50 strain (AID 155);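 also: 0% = growth of vehicle-only cultures of the same strain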; details: S. cerevisiae rad50 strain growth inhibition, stronger effect = higher value; at 50.0 µM unless noted
Summary of the method: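 A DNA repair-deficient yeast mutant serves as the test organism; compound-induced growth inhibition is calculated against vehicle-treated cells.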

[2] = NCI Yeast Anticancer Drug Screen. Data for the mec2-1 strain (AID 157); details: S. cerevisiae mec2-1 strain, stronger effect = higher value; at 50.0 µM unless noted
Summary of the method: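 Using mec2-1 yeast: add compound, measure growth, express inhibition versus vehicle-treated cultures.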

[3] = NCI Yeast Anticancer Drug Screen. Data for the sgs1 mgt1 strain (AID 161);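 also: 0% = growth of cultures given vehicle only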; details: S. cerevisiae sgs1 mgt1 strain, stronger effect = higher value; at 50.0 µM unless noted
Summary of the method: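 Percent growth inhibition was derived by comparing compound-exposed mutant yeast with vehicle-exposed cultures. The strain carries alterations in DNA damage repair.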

[4] = NCI Yeast Anticancer Drug Screen. Data for the cln2 rad14 strain (AID 165);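 also: 0% = growth equal to vehicle treated cultures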; details: S. cerevisiae cln2 rad14 strain, stronger effect = higher value; at 50.0 µM unless noted
Summary of the method: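 Yeast strain cln2 rad14, bearing defects in cell cycle control and DNA repair, serves as the test system; values reflect growth inhibition compared with vehicle.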

[5] = NCI Yeast Anticancer Drug Screen. Data for the bub3 strain (AID 167); details: S. cerevisiae bub3 mutant strain, stronger effect = higher value; at 50.0 µM unless noted
Summary of the method: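 Inhibition values come from growth of compound-treated mutant yeast normalised to vehicle-treated controls.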

[6] = NCI Yeast Anticancer Drug Screen. Data for the mlh1 rad18 strain (AID 175); details: S. cerevisiae mlh1 rad18 strain growth inhibition, stronger effect = higher value; at 50.0 µM unless noted
Summary of the method: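 Steps: expose repair-defective yeast to compound; measure growth; express inhibition against vehicle-treated controls.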

| SMILES | growth inhibition [1] | growth inhibition [2] | growth inhibition [3] | growth inhibition [4] | growth inhibition [5] | growth inhibition [6] |
| --- | --- | --- | --- | --- | --- | --- |
| CCN(CC)c1ccc2cc(C(=O)Nc3ccccc3)c(=N)oc2c1 | 15.5% | 5.45% | 1.8% | 13.7% | -20.2% | -39.1% |
| COc1ccccc1CN1CCCN(Cc2ccccc2OC)C1c1ccc(N(C)C)cc1 | 59.6% | 32.6% | 32.5% | 22.8% | 14.3% | 49.2% |
| COc1ccc(C2=NC(CO)[C@H](c3ccccc3)O2)cc1OC (stereo not given in full) | 2.35% | -13.2% | 8.05% | 17.4% | -3.75% | -7.15% |
| O=S(=O)(NCCN1CCNC1=S)c1ccc(Cl)c(Cl)c1 | -55.5% | -12.7% | -3.25% | -16.7% | -6.2% | -6.6% |
| Oc1ccc(O)c(CNc2ccc(C(O)C(F)(F)F)cc2)c1 (stereo not given) | 14.9% | 9.2% | 16.8% | 6.45% | 22.1% | 15.9% |
| Cc1cccc(C(=N)c2ccccc2Cc2cccc3ccccc23)c1C | 51% | 6.5% | 66% | 17.6% | 68.5% | 37.8% |
| C=C(C)[C@H]1C=C[C@@H](OC(=O)c2cccnc2)[C@@]23CO[C@@](C)([C@H](OC(=O)c4cccnc4)[C@@]4(OC(C)=O)C[C@H](C)[C@H](OCCC)[C@@H]4[C@H]2OC(C)=O)[C@H]13 | -11.2% | -6.1% | 27.4% | 35.4% | 22.6% | 79.8% (active) |
| CCCCCCCCSC(=N)N | 23.9% | -14.1% | 1.95% | 18.1% | 36.1% | 10.7% |
| C[N+]1(CCC(=O)c2ccccc2)CCOCC1 | 42% | 9.85% | 28.4% | 20.8% | 13.5% | 19.9% |
| Cc1cc(Cl)cc2c1OC(C)OC2=O (stereo not given) | -7.85% | 0.2% | -17.6% | -5.6% | 11.6% | 28.6% |
| C[C@H]1CC[C@@H]2O[C@@]23C(=O)OC2OC(C)(C)[C@@H]([C@H]2O)[C@]13C | -18.6% | -4.85% | -26% | -0.35% | -5.2% | -10.9% |
| CCOC(=O)Cc1nc(/C(C#N)=C/c2ccco2)[nH]c(=O)c1C#N | 2.4% | 7.8% | 30.9% | 34.2% | 8.15% | 39.6% |
| CC(=O)c1ccc(Cl)cc1Cl | -12.4% | -11.8% | -3.7% | -6.65% | -13.3% | -38.5% |
| C[n+]1c(SCC(=O)O)sc2ccccc21 | -28.8% and 1.2% | -46.3% and 10.1% | 3.7% and 19.6% | 14.9% and 6.5% | -26.6% and 34.2% | 5.7% and 22.9% |
| CC(=O)OCC1C2C=CC(C2)C1COC(C)=O (stereo not given) | 2.2% | -4.8% | -5.1% | -47.1% | -2.9% | 2.1% |
| CC1(O)CCCC1(C)O (stereo not given) | -29.1% | -21.1% | -19.1% | -38.9% | -21.7% | -23.8% |
| COC(=O)[C@H]1C2CC[C@@H]3C45C[C@@H](c6ccoc6)O[C@@H]4O[C@@H](O2)C31CCC5C (stereo not given in full) | 14.5% | -18.4% | 6.35% | 5% | -30.1% | 14.9% |
| COc1cccc(Br)n1 | -4.15% | -17.1% | 6.95% | 15.1% | -8.85% | 26.9% |
| NC(=S)/N=C/C=C\c1ccccc1 | -10.6% | 2.3% | 5.25% | 0.35% | -13.8% | -7.7% |
| COc1ccc(C(=O)C(CN(C)C)CN(C)C)c(OC)c1 | 30.6% | 30.8% | 57% | 32.9% | 30.8% | 64.2% |

| SMILES | growth inhibition [1] | growth inhibition [2] | growth inhibition [3] | growth inhibition [4] | growth inhibition [5] | growth inhibition [6] |
| --- | --- | --- | --- | --- | --- | --- |
| N#CC1=C(NC(N)=O)CCCC1 | -0.7% | 36.7% | 10.7% | 35.3% | 10.1% | 5.45% |
| CNc1nc(=O)[nH]c(C)c1[N+](=O)[O-] | 19.9% | 4.45% | -6.9% | -60.8% | -4% | 12.6% |
| CCOC(CC(=O)NCCNC(C)=O)OCC | 38% | 4.6% | 7.2% | 2.05% | 18.4% | 43.1% |
| Cc1ccc2c(c1)C(C(=O)N[C@@H]1C(=O)N3[C@@H]1SC(C)(C)[C@@H]3C(=O)O)OCCC2 (stereo not given in full) | -5.1% | -12.3% | 16.2% | 2.45% | 0.65% | -68.4% |
| Cc1ccccc1NS(=O)(=O)N1CCCCC1 | -11.8% | -24.4% | -4.3% | 18.9% | 22.1% | -5.65% |
| Cc1ccc(C(=O)/C=C/C(=O)c2ccc(C)cc2)cc1 | 4.55% | 29.9% | 19.2% | 19.9% | 14.9% | 3.8% |
| CC(=O)NCC(=O)c1ccc([N+](=O)[O-])cc1 | 16.6% and -14.7% | -16.3% and -24.1% | 13% and -0.95% | -0.2% and 6.65% | -6.95% and -17.6% | 29.8% and -1.7% |
| O=C(Nc1ccccc1)Nc1ccc([N+](=O)[O-])cc1[N+](=O)[O-] | 25.5% | 5.95% | 26.9% | 19.7% | 11.9% | 20.6% |
| N#C/C(=C1/c2cc([N+](=O)[O-])ccc2-c2c1cc([N+](=O)[O-])cc2[N+](=O)[O-])N1CCCCC1 | -25.4% | -5.3% | 2.5% | -17.8% | -22.8% | -13.7% |
| CCSc1nc2n(c(=S)n1)CCN2C | 15.4% | -3.5% | 13.8% | 6.5% | 22.6% | 18.2% |
| CC(C)N1CCN(c2ccncc2S(=O)(=O)N2CCCC2)CC1 | 2.7% | 4.8% | -4.65% | -33.9% | 1.35% | 8.4% |
| COC(=O)[C@@H]1Cc2cc(O)c(O)cc2C2(CCN(C)CC2)O1 | -21.5% | -22.8% | -17.6% | -12.2% | -10.7% | -29.1% |
| CC(CC(=O)Nc1ccccc1CC(c1c[nH]c2ccccc12)c1c[nH]c2ccccc12)C(=O)O (stereo not given) | 0.6% | -14.2% | 3.4% | -12.9% | 6.7% | 17.5% |
| CCCCCCCCCCCCCCCCCCOc1ccccn1 | -9.8% | -32.1% | -9.75% | 2.55% | -17.9% | 3.25% |
| CCCCSCC(N)CO (stereo not given) | 9.05% | 5.2% | 10.7% | -34.2% | 0.55% | 1.75% |
| O=C(CC1CCCCC1)OCCOCCO | -7.9% | -5.7% | -27.6% | 3.35% | -2.85% | -3.5% |
| Cc1ccccc1-c1nc2c(N)nc(N)nc2nc1N | -4.2% | -12.8% | -23.6% | -18.9% | -36.9% | -62% |
| CCCCCCC/C=C/C1CC(=O)OC1=O (stereo not given) | 18.4% | 11.2% | 9.55% | 7.05% | 4.05% | 29.6% |
| O=C(Nc1cccc2ccccc12)c1ccc(Cl)cc1Cl | 4.15% | 14.9% | 21.5% | 1.35% | 8.55% | 4.65% |
| COc1ccc2c(c1)c(C)cc[n+]2C | -3.3% | 8.5% | -5.9% | -9.65% | -3.05% | -19.3% |
